The campaign covered roughly 320,000 compounds. About 22,000 (6.9%) were called active. Inconclusive results (about 27%) are left out. The list comes from a sample in which actives are over-represented; it also holds similar structures and randomly drawn compounds. Values without a mark were called inactive. The call rests on the fitted dose curve; in most records, active means well fitted inhibition curve with a large enough effect; inconclusive means small, poorly fitted or top-dose-only effect, or another doubt; inactive means no such curve, though single readings can be large or run the other way.
Assay: Primary qHTS for delayed death inhibitors of the malarial parasite plastid, 96 hour incubation
Details: P. falciparum luciferase reporter growth; series mostly up to 28.7 µM; activity change, negative = inhibition: at the top concentration
In short: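 96 h incubation, 37 C, 5% CO2, of luciferase-reporter P. falciparum-infected RBCs (2% hematocrit, 0.05% parasitemia final) with test compounds; endpoint luminescence.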
On the % scale 0 is the no-effect control and ±100 the full control effect; potency means the concentration at half of the fitted maximal effect.

Compound	activity change, negative = inhibition	Potency
CC(C)(CNC(=O)Cc1ccc(Cl)cc1Cl)N1CCOCC1	4.76%	–
Cc1ccc2oc(=O)c3cnn(CC(=O)N4CCCCCC4)c3c2c1	–	9.28 µM (active)
CCn1c(CC(=O)Nc2ccccc2C)nnc1SCC(=O)NC1=NCCS1	12.2%	–
CCCCOC(=O)Nc1nnc(CC(=O)NCc2ccccc2)s1	-8.9%	–
Cc1ccc(C2=NN(C(=O)CSc3nc(N)cc(N)n3)C(c3ccco3)C2)cc1 (centres undefined)	-26.7%	–
CN(C)C(=O)CCC(=O)N1CCCCC1C(=O)Nc1ccc(Oc2ccccc2F)cc1 (centres undefined)	0%	–
Cc1cc(C)cc(NC(=O)c2cccc(NC(=O)C3C4CC5OC(=O)C3C5C4)c2)c1 (centres undefined)	–	0.0738 µM (active)
CC(=O)Nc1ccc(NC(=O)CC2CCCC2)cc1	58.4%	–
CC(=O)Nc1ccc(NC(=O)C(NS(=O)(=O)c2ccc3c(c2)OCCO3)C(C)C)cc1 (centres undefined)	2.53%	–
NC(=O)C1CCCN(CC(=O)N2CCN(c3ccccc3)CC2)C1 (centres undefined)	10.1%	–
Cc1ccc(OCC(=O)c2cc(C)n(Cc3ccco3)c2C)c([N+](=O)[O-])n1	-23.9%	–
COc1ccc(C2CC(c3cccs3)=NN2c2ccc(F)cc2)cc1OC (centres undefined)	0%	–
Cn1c2c(c(=O)n(C)c1=O)C1c3ccccc3OCC1C(C)(C)O2 (centres undefined)	–	1.65 µM (active)
Cc1ccc(NS(=O)(=O)c2ccc3c(c2)CC(=O)N3)cc1Cl	14%	–
O=C(NCc1ccco1)C1CCCN(S(=O)(=O)c2cccc3nonc23)C1 (centres undefined)	22%	–
CN(C)CCCNC(=S)N1CCC(c2nc3ccccc3[nH]2)CC1	0%	–
CCCC(C(=O)OCCN(CC)CC)(c1ccccc1)c1ccccc1	–	10.7 µM (active)
CCn1cc(CN2CCC(n3nccc3NC(=O)CCCc3ccccc3)CC2)c(C)n1	83.5%	–
Cc1cc(C(=O)OCC(=O)Nc2nccs2)c2ccccc2n1	20.5%	–
O=S(=O)(c1ccc(SCc2ccccc2)nc1)N1CCCCCC1	5.66%	–
COc1cc2ccccc2cc1C(=O)N1CCOCC1	6.89%	–
NC(=O)CN1CCCC1c1ccc2c(c1)OCCO2 (centres undefined)	37.4%	–

Compound	activity change, negative = inhibition	Potency
Cc1cccc(NC(=S)NC(=O)c2ccc(Br)o2)c1	48.5%	–
CCc1ccc(Nc2n[n+](-c3ccccc3)c(-c3cccc(Cl)c3Cl)s2)cc1	–	3.7 µM (active)
O=C1N=C(N2CCc3ccccc3C2)S/C1=C\c1ccc(O)cc1	–	11.7 µM (active)
CC(C)(C)c1csc(NC2=NS(=O)(=O)c3ccccc32)n1	0%	–
COCCCN1C(=O)C(=O)/C(=C(/O)c2ccc(S(=O)(=O)N3CCOCC3)cc2)C1c1ccc(F)cc1 (centres undefined)	2.37%	–
CN(C(=O)CN1C(=O)NC(C)(CCc2ccccc2)C1=O)c1ccccc1 (centres undefined)	38.7%	–
CSc1nsc(SCC(=O)Nc2cc(C(=O)O)ccc2C)n1	1.89%	–
Cc1c(NC(=S)Nc2ccccc2)c(=O)n(-c2ccccc2)n1C	8.46%	–
COC(=O)c1ccc(COc2ccc(C#N)cc2)o1	-24.3%	–
O=C(NNC(=O)c1ccco1)Nc1ccccc1	0.862%	–
O=C(NCC(=O)N1CCN(c2ccccc2O)CC1)c1ccc2ccccc2c1	–	6.57 µM (active)
CCCCOc1ccc(CON(C(C)=O)C(C)=O)cc1Cl	5.53%	–
Cc1cc(C)n(-c2nnc(N3CCN(c4ccccc4)CC3)nn2)n1	–	0.329 µM (active)
Cc1cc(C(=O)OCC(=O)Nc2ccccc2Cl)c(C)o1	-28.2%	–
COc1ccc(N(CC(=O)NCC2CCCO2)C(=O)CCC(=O)Nc2nccs2)c(OC)c1 (centres undefined)	-6.68%	–
Cc1ccc(OC(=O)c2c(C)nn(-c3ccccc3)c2C)cc1	101%	–
COc1ccc(C2OC(=O)CC2C(=O)NC(C)C)cc1 (centres undefined)	–	0.586 µM (active)
Cc1ccc(CNS(=O)(=O)c2ccc3c(c2)N(C)CCO3)cc1	-0.724%	–
Cc1cccc(N2CCN(C(=O)C3CCN(S(=O)(=O)c4cnc[nH]4)CC3)CC2)c1C	-24.5%	–
Cc1cc(C(=O)OC(C)C(=O)NC2CCCCC2C)c(C)o1 (centres undefined)	3.99%	–
O=S(=O)(NC1CC1)c1ccc(Cl)cc1	9.29%	–
O=C(Nc1cccc(NC(=O)c2cccc(F)c2)c1)c1ccccc1	37.7%	–

Compound	activity change, negative = inhibition	Potency
CCCC(=O)Nc1ncnc2c1ncn2[C@@H]1O[C@@H]2OP(=O)(O)OC[C@H]2[C@H]1OC(=O)CCC	4.15%	–
CCN(CC)S(=O)(=O)c1ccc(OC)c(NC(=O)CCc2c(C)noc2C)c1	-28%	–
CCOC(=O)CN1CC23C=CC(O2)C(C(=O)Nc2ccc(F)cc2)C3C1=O (centres undefined)	88.1%	–
CC1CCN(CCC(=O)Nc2ccccc2)CC1	-26.8%	–
Cc1cc(C)c(S(=O)(=O)n2cc(C(C)C(N)C(=O)O)c3ccccc32)c(C)c1 (centres undefined)	10.6%	–
C=C(C)Cn1c(N2CCN(CC)CC2)nc2c1c(=O)[nH]c(=O)n2C	–	2.33 µM (active)
COCCN(CCOC)c1nc(N)c2c(N)nc3c(c2c1C#N)CC(=O)N3Cc1ccc(Cl)cc1	–	2.62 µM (active)
O=C(COc1ccccc1[N+](=O)[O-])N/N=C/c1ccc[nH]1	31.6%	–
NC(=O)C1CC(=O)N(c2ccc(OCC(=O)NCc3ccccc3)cc2)C1 (centres undefined)	16.4%	–
Cc1cc(OCC(=O)N(C)c2c(N)n(Cc3ccccc3)c(=O)[nH]c2=O)c(C(C)C)cc1Cl	0.877%	–
Cc1nc2ccccc2c(=O)n1NC(=O)c1ccc(Cl)c([N+](=O)[O-])c1	232%	–
COc1cc(SC)ccc1C(=O)NCCOc1ccccc1Cl	–	0.738 µM (active)
O=C(CN1CCN(C(=O)c2cccc(F)c2)CC1)Nc1ccccc1F	43.4%	–
Cn1c(-c2ccc(C(F)(F)F)cc2)cc2onc(-c3ccccc3)c2c1=O	241%	–
CN1CCC(=O)N([C@H](CO)Cc2ccccc2)CC1	19.6%	–
Cc1cc(/C=C2/SC(=O)N(CC(=O)N3CCCC3)C2=O)c(C)n1C	0.761%	–
CC(=O)NS(=O)(=O)c1ccc(N/C(N)=N/c2nc(C)cc(C)n2)cc1	-8.97%	–
COc1ccccc1-n1c(CNC(=O)c2ccccc2)nnc1SCC(=O)Nc1nnc(C)s1	8.45%	–
Cc1nn(C)c(C)c1NS(=O)(=O)c1ccc(OC(F)(F)F)cc1	3.16%	–
COc1ccc(-c2nc(CCNC(=O)c3ccc(Br)o3)cs2)cc1	–	8.28 µM (active)
